BAZ2B block: inhibitors of human BAZ2B bromodomain; Q9UIF8; AlphaScreen BAZ2B-H3K14Ac peptide displacement; Potency, µM (top dose mostly 114 µM), for the others: at the highest dose activity change, negative = inhibition, hits mostly inhibitors; 360,000 tested, 4.4% active; note: % is set by controls: 0 for no effect and ±100 for the full control effect; nearly all actives have a fitted effect of over 60% in size
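AlphaScreen displacement of biotin-H3(5-23)K14Ac peptide (50 nM final) from BAZ2B (50 nM final) in PBS pH 7.4, 0.01% Tween-20; complex preformed 30 min RT, then compounds (top 110 uM) 30 min RT, beads 20 min dark.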
HP1b chromo inh: inhibitors of HP1-beta chromodomain binding to methylated histone tails. Potency, µM (series often up to 114 µM), for inactives: top-dose activity change, negative = inhibition, usual class: inhibitors. AlphaScreen HP1-beta / biotin-H3K9me3 peptide binding. P83916. 390,000 tested, 0.56% active; note: nearly all actives have a fitted effect of over 70% in size
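Compound inhibition of the preformed complex between 50 nM HP1-beta and 50 nM biotinylated H3K9me3 peptide was read by AlphaScreen. Buffer was PBS pH 7.4 with 0.01% Tween-20. Incubations ran 30 min at room temperature, with 10 ug/mL donor/acceptor beads.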
JMJD2A Tudor: inhibitors of human JMJD2A Tudor domain; 390,000 tested, 4.4% active; O75164; AlphaScreen JMJD2A-Tudor / H3K4me3 peptide binding; AID 504339; Potency, µM (titrated, usually from 114 µM), without a hit: top-dose activity change, negative = inhibition, hits mostly inhibitors; note: % is set by controls: 0 for no effect and ±100 for the full control effect; nearly all actives have a fitted effect of over 50% in size
Target sequence (O75164 whole entry, looked up, the tested form may be a part): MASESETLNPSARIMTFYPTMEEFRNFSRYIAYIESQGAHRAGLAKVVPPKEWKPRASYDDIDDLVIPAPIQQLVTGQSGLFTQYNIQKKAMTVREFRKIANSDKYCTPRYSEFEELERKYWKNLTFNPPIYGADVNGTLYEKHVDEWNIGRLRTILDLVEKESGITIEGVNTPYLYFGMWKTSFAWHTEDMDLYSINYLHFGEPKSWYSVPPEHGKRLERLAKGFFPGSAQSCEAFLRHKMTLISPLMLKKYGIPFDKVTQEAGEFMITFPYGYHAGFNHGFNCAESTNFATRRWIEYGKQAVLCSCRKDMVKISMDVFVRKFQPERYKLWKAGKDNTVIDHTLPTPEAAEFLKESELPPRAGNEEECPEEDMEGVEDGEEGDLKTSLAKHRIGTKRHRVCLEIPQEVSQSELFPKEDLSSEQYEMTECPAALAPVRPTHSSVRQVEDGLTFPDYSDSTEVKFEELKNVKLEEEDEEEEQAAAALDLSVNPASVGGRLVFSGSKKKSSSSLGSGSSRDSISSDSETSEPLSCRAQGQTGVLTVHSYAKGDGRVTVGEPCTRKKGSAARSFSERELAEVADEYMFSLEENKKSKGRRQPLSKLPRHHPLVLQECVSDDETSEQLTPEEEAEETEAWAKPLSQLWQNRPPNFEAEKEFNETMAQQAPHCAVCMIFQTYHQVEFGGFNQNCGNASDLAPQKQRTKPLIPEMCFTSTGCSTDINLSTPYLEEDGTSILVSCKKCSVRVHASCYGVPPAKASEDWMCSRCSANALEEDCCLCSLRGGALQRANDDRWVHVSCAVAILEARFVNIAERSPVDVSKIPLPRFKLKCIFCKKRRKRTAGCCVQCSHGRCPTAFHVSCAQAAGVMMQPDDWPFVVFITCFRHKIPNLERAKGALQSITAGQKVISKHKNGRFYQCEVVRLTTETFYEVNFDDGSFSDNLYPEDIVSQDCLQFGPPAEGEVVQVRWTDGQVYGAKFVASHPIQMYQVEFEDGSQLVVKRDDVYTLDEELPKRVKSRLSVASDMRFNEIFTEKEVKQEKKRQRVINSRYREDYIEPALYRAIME
PLK1 PBD block: PLK1 (human) polo-box domain binding inhibition; P53350; Plk1 PBD binding of FITC phosphopeptide, fluorescence polarization; Potency, µM, without a hit: max response, negative = inhibition, usual class: inhibitors; 360,000 tested, 2.8% active; AID 720504; note: series mostly up to about 57 µM; % is set by controls: 0 for no effect and ±100 for the full control effect; nearly all actives have a fitted effect of over 65% in size
G9a inh: inhibitors of human histone lysine methyltransferase G9a; G9a H3K9 monomethylation, AlphaScreen, 2 h; Potency, µM (series often up to 102 µM), for inactives: at the highest dose activity, negative = inhibition, actives largely listed as inhibitors; 350,000 tested, 8.8% active; Q96KQ7; note: % is set by controls: 0 for no effect and ±100 for the full control effect; nearly all actives have a fitted effect of over 75% in size
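Compounds were preincubated with 20 nM G9a for 15 min, after which biotinylated H3K9 peptide (500 nM) and SAM (20 uM) started a 2 h room-temperature reaction. Monomethylated product was quantified by antibody-based AlphaScreen chemiluminescence.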
Sfp inh: blocks B. subtilis Sfp PPTase activity; Biochemical Sfp PPTase activity, qHTS; Potency, µM, for inactives: largest response in the series, negative = inhibition, usual class: inhibitors; 310,000 tested, 3.5% active;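 note: the enzyme is Sfp with the accession as filed and its product quenches rhodamine fluorescence; 0% = enzyme reaction without inhibitor and -100% = no enzyme wells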
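Step 1, compound plus 15 nM Sfp-PPTase, 15 min, room temperature. Step 2, add rhodamine-CoA (5 uM) and BHQ-2-YbbR (12.5 uM). Step 3, read 525/598 nm fluorescence at 0 and 30 min.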
Active calls of the source: *; ? = inconclusive; . = not tested or not shown; [ ] = another dose, or the depositor's remark. Sampled rows, rich in hits. Any-hit rate of the full collection: about 12%. Calls come from the whole dose curve; as a rule, active = well fitted curve in the direction sought with a large enough effect; inconclusive = small, poorly fitted or top-dose-only effect, or another doubt; inactive = no such curve, though single readings can be large; an effect the other way counts as inactive or inconclusive. Potency is the fitted concentration of half-maximal effect.

SMILES	BAZ2B block	HP1b chromo inh	JMJD2A Tudor	PLK1 PBD block	G9a inh	Sfp inh
COc1ccc(-c2cc(C(=O)Nc3sc4c(c3C#N)CCCC4)c3ccccc3n2)cc1	-11%	-10%	-29%	-11%	15%[59 µM]	9%
COc1cccc(NC(=O)NCc2ccccc2Cl)c1	.	-8%	-13%	-13%	.	.
Cc1oc(C)c2c(=O)ccc3c(c12)OC(N)=C(C#N)C3c1ccc(F)cc1 (stereo not drawn)	56µM*	?	-11%[11.4 µM]	?	?	?
COc1ccc(C2C(C(=O)c3ccc(C)o3)=C(O)C(=O)N2Cc2cccnc2)cc1OC (stereo not drawn)	-26%	25%[57 µM]	20µM*	-13%	50µM*	4%
O=C(NCc1ccc2c(c1)OCO2)c1nc(S(=O)(=O)Cc2ccccc2)ncc1Cl	-25%	9%[57 µM]	-24%	?	50µM*	?
CCCNC(=O)NCCc1c(C)[nH]c2ccccc12	0%	16%	-19%	-9%	0%	25%
COc1ccccc1N1CCN(C/C(C)=C/c2ccccc2)CC1	56µM*	18%	-28%	-1%	-1%[12.7 µM]	7%
CCNC(=O)C1CCCN(Cc2ccc(OCc3ccccc3)cc2)CC1 (stereo not drawn)	.	.	.	-8%	.	.
Oc1ccc2ccccc2c1Br	0%	6%	-22%	?	?	15%
CC[N+]1=C(C)C(C)(C)c2cc(C)ccc21	45µM*	-2%	-4%[11.4 µM]	?	?	-12%
Cc1cccc(Nc2nc(N)nc(CN3CCN(c4ccccc4)CC3)n2)c1	-112%	?	56µM*	-6%	?	-5%
CCOC(=O)c1cnc2ccccc2c1NCc1ccco1	0%	40%	-4%	1%	1%	45µM*
O=C(NCc1ccco1)/C(=C\c1ccco1)NC(=O)c1ccco1	10%	23%	-20%	-6%	45µM*	45µM*
COc1ccccc1-c1nc(NCc2cnc(C)cn2)c2ccccc2n1	.	.	.	.	.	50µM*
CCc1cccc(NC(=O)CSc2nc3ccsc3c(=O)n2CC)c1	7%	25%	-10%	.	4%[59 µM]	.
O=C(NCc1cccc(Cl)c1)c1ccc(NC(=O)N2CC3CCCN3c3ccccc32)cc1 (stereo not drawn)	?	-12%	?	.	10µM*	.
Cc1ccc2nc(N3C(=O)C(O)=C(C(=O)c4ccc(C)o4)C3c3ccc(O)cc3)sc2c1 (stereo not drawn)	?	-10%	-46%	?	?	.
CCC(CO)NCC(O)COCc1ccc2c(c1)OCO2 (stereo not drawn)	79µM*	-9%	50µM*	3%	?	-27%
COc1ccc(CNC(=O)CN(C(=O)CCC(=O)Nc2ccccn2)c2cccc(C)c2C)cc1	-19%	-9%	-13%	0%	5%	20%
O=C(COC(=O)C1C2CC3OC(=O)C1C3C2)Nc1ccc(F)cc1 (stereo not drawn)	-15%	53%	-8%	-1%	-6%	10%
CCOC(=O)C1CCN(S(=O)(=O)c2c(Cl)ccc3nonc23)CC1	-17%	.	.	.	50µM*	-17%
O=C(NCCc1csc(-c2cccc(F)c2)n1)c1ccccc1C(F)(F)F	7%	27%[57 µM]	0%	.	3%[59 µM]	.
Cc1cccc(C(=S)N2CCOCC2)n1	-4%	12%	-6%	-9%	1%[12.7 µM]	.
O=S1(=O)Nc2c(cc(Cl)c3ccc(Cl)nc23)-c2ccccc21	.	?	40µM*	.	.	.
COc1cccc(Cn2c(=O)c3[nH]cnc3n(-c3ccccc3C)c2=O)c1	-25%	45%	-15%	-5%	71µM*	-1%
Cc1ccc(C(C)C)c(OC(C)C(=O)NCC2(N(C)C)CCCCC2)c1 (stereo not drawn)	-20%	18%	-23%	.	?	.
O=C(CC1C(=O)NCCN1Cc1cccc(Oc2ccccc2)c1)NCCc1ccccn1 (stereo not drawn)	-4%	28%	-30%	-26%	22µM*	3%

Screening results from PubChem BioAssay.
